Records with an inconclusive call do not appear. A number with no mark means an inactive call. Active and inactive are the calls of the source. Calls follow the shape of the dose curve; as a rule, active = well fitted inhibition curve with a large enough effect; inconclusive = small, poorly fitted or top-dose-only effect; inactive = flat fitted curve, though single readings scatter.
assay: P-glycoprotein substrates identified in KB-8-5-11 adenocarcinoma cell line, qHTS therapeutic library screen (AID 1346987); conditions: KB-8-5-11 (P-gp overexpressing) viability, CellTiter-Glo, 72 h; series mostly up to 44.5 µM; activity change, negative = cytotoxicity: at the top concentration; also: nearly all actives have a fitted effect of over 65% in size
Description: The ATP-binding cassette transporters P-glycoprotein (P-gp) is known to limit brain penetration of many chemotherapy drugs. […] As such, we developed a high-throughput screen (HTS) to identify substrates of P-gp from a series of chemical libraries including the National Center for Advancing Translational Sciences Pharmaceutical Collection NPC, 2,816 compounds), testing a total of 10,804 compounds, most of which have known mechanisms of action. We used the CellTiter-Glo viability assay to test library compounds against the parental KB-3-1 human cervical adenocarcinoma cell line and the colchicine-selected sub-line KB-8-5-11 that over-expresses P-gp. KB-8-5-11 cells were also tested in the presence of a P-gp inhibitor (tariquidar) to assess reversability of transporter-mediated resistance. Of the tested compounds, a total of 90 P-gp substrates were identified including 55 newly identified P-gp substrates. Substrates were confirmed using an orthogonal killing assay against HEK-293 cells transfected with P-gp. As exemplars, we confirmed that […] (cyclin-dependent kinase inhibitor); AT9283, (Janus kinase 2/3 inhibitor); ispinesib (kinesin spindle protein inhibitor); gedatolisib (PKI-587, phosphoinositide 3-kinase/mammalian target of rampamycin inhibitor); GSK-690693 (AKT inhibitor); and KW-2478 (heat shock protein 90 inhibitor) were substrates , and direct ATPase stimulation was assessed. ABCG2 was also found to confer high levels of resistance to AT9283, GSK-690693 and gedatolisib, while ispinesib, AT7519 and KW-2478 were weaker substrates.
The HeLa derivative cell line, KB-3-1, and its colchicine-selected, P-gp-overexpressing subline, KB-8-5-11 were maintained in DMEM with 10% FCS and Pen/Strep with glutamine at 37 degree C in 5% CO2. For KB-8-5-11 cells, colchicine was added to the medium at a concentration of 100 ng/mL. HEK-293 cells transfected with empty vector (pcDNA) or vector containing human ABCB1 (MDR-19) or ABCG2 (R-5) have been described previously (Robey, Lin, Qiu, Chan & Bates, 2011) and were maintained in EMEM supplemented with 10% FCS, Pen/Strep and glutamine with 2 mg/ml G418 to select for the expression of the transporter. Cultures were confirmed to be free of mycoplasma infection using the MycoAlert Mycoplasma Detection Kit (Lonza, Walkersville, MD). For the screen, assay medium was identical to culture medium except for KB-8-5-11 where colchicine was excluded from the medium.
All cell lines were plated into 1536-well plates at 500 cells/well in 5 uL media. Compounds were then pinned in dose-response using a 1536-head pin tool (Kalypsis, San Diego, CA) and plates were incubated at 37 degree C in 5% CO2 for an additional 72 h. CellTiter-Glo reagent (Promega) was dispensed into the wells, incubated for 5 min and luminescence was read on a ViewLux instrument (Perkin-Elmer). Cytotoxic compounds were defined as those that yielded a curve class of -1.1, -1.2, -2.1, -2.2, -2.3, or -2.4, a maximum response of >50% and an AC50 of < 10 uM. Cherry-picked hits from screening analysis were tested with both the KB pair of cell lines, and the pcDNA (empty vector control) and MDR-19 (P-gp overexpressing) pair were tested, in the absence and presence of tariquidar.
% is scaled to controls: 0 for no effect and ±100 for the full control effect; potency is read from the fitted curve at half-maximal effect.

SMILES | activity change, negative = cytotoxicity | outcome | Potency
COC(=O)C[C@H]1C(C)(C)[C@H](OC(C)=O)C2CC3=C4CC(=O)O[C@@H](c5ccoc5)[C@]4(C)CCC3[C@@]1(C)C2=O (stereo not given in full) | -7.57% [at 17.3 µM] | – | –
COc1ccc(/C=C/C(=O)O[C@H]2[C@H](O[C@H]3[C@@H]4C=CO[C@@H](O[C@@H]5O[C@H](CO)[C@@H](O)[C@H](O)[C@H]5O)[C@@H]4[C@@]4(CO)O[C@@H]34)O[C@@H](C)[C@H](O)[C@H]2OC(C)=O)cc1 | – | inactive [at 17.3 µM] | –
COc1c2c(c(C)c3c1C(=O)OC3)OC1(C)CC(O)C(C(C)(C)O)C(C)(CCC(=O)O)C1C2 (stereo not given) | 1.62% [at 17.3 µM] | – | –
COC(=O)c1cc(OC)cc(OC)c1C(=O)c1c(OC)cc2c(c1O)C1CCCC(C)(O2)O1 (stereo not given) | – | inactive [at 17.3 µM] | –
C=C(C(=O)O)C1CCC2(C)CCCC(C)(O)C2C1 (stereo not given) | 6.71% | – | –
CC1(C)C2CC(OC3OC(COC4OCC(O)(CO)C4O)C(O)C(O)C3O)C1(C)CC2O (stereo not given) | -0.229% [at 17.3 µM] | – | –
c1ccc(-c2csc(N3CCOCC3)n2)cc1 | – | inactive | –
CN1c2ccccc2C(=O)N2CCC3c4ccccc4NC3C21 (stereo not given) | – | – | 2020 nM (active)
O=C1N=C(N2CCOCC2)CN1c1ccc(Cl)cc1 | 2.72% | – | –
CC(=O)O[C@]1(C(C)=O)CC[C@H]2[C@@H]3C[C@H](C)C4=CC(=O)C=C[C@]4(C)[C@@]3(F)[C@@H](O)C[C@@]21C | – | inactive | –
CC(C)CC(=O)O[C@@H]1OC=C(CO[C@@H]2O[C@H](CO)[C@@H](O)[C@H](O)[C@H]2O)[C@H]2[C@@H]3O[C@H]3[C@@](O)(CO)[C@@H]12 | – | inactive [at 17.3 µM] | –
CC1(C)CC[C@]2(C(=O)O[C@@H]3O[C@H](CO)[C@@H](O)[C@H](O)[C@H]3O)CC[C@]3(C)C(=CCC4[C@@]5(C)C[C@@H](O)[C@H](O)[C@@](C)(CO)C5CC[C@]43C)C2[C@@H]1O (stereo not given in full) | – | inactive [at 17.3 µM] | –
C[C@H]1O[C@@H](O[C@H]2CC[C@@]3(C)C(CC[C@]4(C)C3CC=C3C5CC(C)(C)CC[C@]5(C(=O)O)CC[C@]34C(=O)O)C2(C)C)[C@H](O)[C@@H](O)[C@@H]1O (stereo not given in full) | 9.67% [at 17.3 µM] | – | –
CC(=O)O[C@@](C)(C(=O)/C=C/C(C)(C)O)[C@H]1[C@H](O)C[C@@]2(C)[C@@H]3CC=C4[C@@H](C=C(O)C(=O)C4(C)C)[C@]3(C)C(=O)C[C@]12C | – | – | 796 nM (active)
COc1cc(C(=O)O)ccc1OC1OC(CO)C(O)C(O)C1O (stereo not given) | 0.772% | – | –
CC(CCC1(O)OC2CC3C4CCC5CC(O[C@@H]6O[C@H](CO)[C@@H](O)[C@H](O)[C@H]6O[C@@H]6O[C@@H](C)[C@H](O)[C@@H](O)[C@H]6O)C(O)CC5(C)C4CCC3(C)C2C1C)CO[C@@H]1O[C@H](CO)[C@@H](O)[C@H](O)[C@H]1O (stereo not given in full) | 1.44% [at 9.29 µM] | – | –
C=C1CC[C@H]2[C@@](C)(CCC(O)[C@@]2(C)CO)[C@@H]1CCC1=CCOC1=O (stereo not given in full) | -20% | – | –
CC(=O)O[C@H]1C(=O)[C@@]2(C)[C@H]([C@H](OC(=O)c3ccccc3)[C@]3(O)C[C@H](OC(=O)[C@H](O)[C@@H](NC(=O)c4ccccc4)c4ccccc4)C(C)=C1C3(C)C)[C@]1(OC(C)=O)CO[C@@H]1C[C@@H]2O | – | – | 873 nM (active)
Cc1cccc2c1NC(=O)C2(c1ccc(O)cc1)c1ccc(O)cc1 | -21.4% | – | –
OC[C@H]1O[C@@H](O[C@H]2[C@H](OCc3ccccc3)O[C@H](CO[C@@H]3OC[C@@H](O)[C@H](O)[C@H]3O)[C@@H](O)[C@@H]2O)[C@H](O)[C@@H](O)[C@@H]1O | 1.87% [at 17.3 µM] | – | –

SMILES | activity change, negative = cytotoxicity | outcome | Potency
CC/C=C\[C@H](O)[C@H](O)C1=C(C)C(=O)[C@]2(O1)C(=O)N[C@@](OC)(C(=O)c1ccccc1)[C@@H]2O | – | inactive [at 17.3 µM] | –
CC(C)(C)c1ccc(S(=O)(=O)Nc2ccc(Cl)cc2C(=O)c2cc[n+]([O-])cc2)cc1 | -16.6% | – | –
O=C(OC1C=C(CO)C2C(OC3OC(CO)C(O)C(O)C3O)OC=CC12)c1ccc(O)cc1 (stereo not given) | – | inactive [at 17.3 µM] | –
C=C1C[C@]23C[C@H]1CC[C@H]2C1=C[C@H]2OC(=O)[C@@](C)([C@H]1[C@@H]3C(=O)O)[C@H]2O | – | inactive | –
CCc1cc(CN2CC(C(=O)O)C2)sc1-c1noc(-c2ccc(Oc3ccccc3)cc2)n1 | 8.48% [at 17.3 µM] | – | –
CC(Oc1cc(-n2cnc3ccc(CN4CCN(C)CC4)cc32)sc1C(N)=O)c1ccccc1C(F)(F)F (stereo not given) | – | – | 2590 nM (active)
C=C1CCC[C@]2(C)CC[C@@H](C(=C)C(=O)O)[C@H](O)[C@@H]12 | – | inactive | –
NCc1c[nH]c(=S)n1[C@@H]1CCc2c(F)cc(F)cc2C1 | 6.67% | – | –
O=C(O)c1cc(I)ccc1NC(=O)[C@H](Cc1ccccc1)NCc1ccccc1 | 6.68% | – | –
COc1cc(O)c2c(c1)C1=C[C@H](O)[C@@H](O)C[C@]1(C)OC2=O | 1.47% | – | –
C=C1CCC2C(C)(COC(C)=O)CCCC2(C)C1CCC(C)CC(=O)O (stereo not given) | 7.67% | – | –
CC1=CC(=O)CC(C)(C)C1/C=C/C(C)O[C@@H]1O[C@H](CO)[C@@H](O)[C@H](O)[C@H]1O[C@@H]1OC[C@](O)(CO)[C@H]1O (stereo not given in full) | 2.75% [at 17.3 µM] | – | –
O=C(OCC1=CC(O)C2C=CO[C@@H](O[C@@H]3O[C@H](CO)[C@@H](O)[C@H](O)[C@H]3O)C12)c1ccccc1 (stereo not given in full) | 1.8% [at 17.3 µM] | – | –
COc1cc2c3c(cc4ccccc4c3c1O)NC2=O | – | inactive | –
CCOC(=O)c1cc(C#N)c(N2CCC(C(=O)NS(=O)(=O)Cc3ccccc3)CC2)nc1C | – | inactive | –
Cc1ccc(NC(=O)Nc2cc(C(F)(F)F)ccc2F)cc1Nc1ccc2c(c1)NC(=O)/C2=C\c1ccc[nH]1 | – | – | 13000 nM (active)
CC(=O)OC[C@@]12C(=O)C[C@@H](C)[C@]3(C[C@@H](c4ccoc4)O[C@H]3OC(C)=O)[C@H]1CCC[C@]21CO1 | -18.7% [at 17.3 µM] | – | –
CC(C)CCC[C@@H](C)[C@H]1CC[C@H]2[C@@H]3CC(=O)[C@H]4C[C@@H](O)CC[C@]4(C)[C@H]3CC[C@]12C | -15.6% | – | –
C/C=C/C(O)C1OC(=O)CC1Nc1ccc(C(=O)O)cc1 (stereo not given) | 8.63% | – | –
CNC12CC3C[C@@](C)(C1)C[C@](C)(C3)C2 | 0.034% | – | –

From PubChem BioAssay (NCATS)
